Source: PubChem BioAssay (NCATS)
Results filed as inconclusive are left out. Activity calls are given as the source filed them. Calls come from the whole dose curve; as a rule, active = well fitted curve in the direction sought with a large enough effect; inconclusive = small, poorly fitted or top-dose-only effect, or another doubt; inactive = no such curve, though single readings can be large; an effect the other way counts as inactive or inconclusive.

Assays:
[1] = Quantitative High-Throughput drug screen in 47 multiple myeloma cell lines against the NCATS MIPE library collection: ARD_JJKsccE7 cell viability assay (AID 1918929)
Procedure, shortened: (§1)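 Approved and investigational drugs from MIPE 4.0 were added by pin tool to 500 cells per well. After 48 hours at 37C, ATP-based CellTiter-Glo luminescence indicated remaining viability.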

[2] = Quantitative High-Throughput drug screen in 47 multiple myeloma cell lines against the NCATS MIPE library collection: Karpas620_DSMZ cell viability assay (AID 1918959); note: nearly all actives have a fitted effect of over 30% in size
Procedure, shortened: (§2)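 Relative luminescence from CellTiter-Glo served as the viability signal, referenced to DMSO-treated (100%) and cell-free medium (0%) controls. Treatment lasted 48 hours at 37C with 500 cells per well.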

[3] = Quantitative High-Throughput drug screen in 47 multiple myeloma cell lines against the NCATS MIPE library collection: KMM1_JCRB cell viability assay (AID 1918960); note: nearly all actives have a fitted effect of over 30% in size
Procedure, shortened: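 Each line was plated at 500 cells/well and treated 48 h with library drugs. Viability came from CellTiter-Glo luminescence relative to DMSO and cell-free medium controls.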

[4] = Quantitative High-Throughput drug screen in 47 multiple myeloma cell lines against the NCATS MIPE library collection: Karpas417_ECACC cell viability assay (AID 1918961); details: Karpas417 myeloma viability, CellTiter-Glo ATP luminescence, 48 h; viability (% of DMSO): at 45.8 µM (top of the series)
Procedure, shortened: as §2

[5] = Quantitative High-Throughput drug screen in 47 multiple myeloma cell lines against the NCATS MIPE library collection: KHM11_PLB cell viability assay (AID 1918962); note: nearly all actives have a fitted effect of over 35% in size
Procedure, shortened: as §2

[6] = Quantitative High-Throughput drug screen in 47 multiple myeloma cell lines against the NCATS MIPE library collection: JIM3_ECACC cell viability assay (AID 1918963; note: nearly all actives have a fitted effect of over 35% in size)
Procedure, shortened: as §2

[7] = Quantitative High-Throughput drug screen in 47 multiple myeloma cell lines against the NCATS MIPE library collection: JIM1_ECACC cell viability assay (AID 1918964)
Procedure, shortened: as §1

[8] = Quantitative High-Throughput drug screen in 47 multiple myeloma cell lines against the NCATS MIPE library collection: INA6_PLB cell viability assay (AID 1918965; note: nearly all actives have a fitted effect of over 55% in size)
Procedure, shortened: as §2

[9] = Quantitative High-Throughput drug screen in 47 multiple myeloma cell lines against the NCATS MIPE library collection: JJN3_DSMZ cell viability assay (AID 1918966; note: nearly all actives have a fitted effect of over 50% in size)
Procedure, shortened: as §1

[10] = Quantitative High-Throughput drug screen in 47 multiple myeloma cell lines against the NCATS MIPE library collection: H1112_PLB cell viability assay (AID 1918967; note: nearly all actives have a fitted effect of over 30% in size)
Procedure, shortened: as §1

[11] = Quantitative High-Throughput drug screen in 47 multiple myeloma cell lines against the NCATS MIPE library collection: Karpas25_ECACC cell viability assay (AID 1918968; note: nearly all actives have a fitted effect of over 35% in size)
Procedure, shortened: as §1

[12] = Quantitative High-Throughput drug screen in 47 multiple myeloma cell lines against the NCATS MIPE library collection: KMS27_JCRB cell viability assay (AID 1918970); details: KMS27 myeloma cells, CellTiter-Glo ATP viability, 48 h; viability (% of DMSO): at 45.8 µM (top of the series); note: nearly all actives have a fitted effect of over 30% in size
Procedure, shortened: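 Each line is seeded at 500 cells per well and treated with library compounds for 48 hours under 37 °C, 5% CO2. CellTiter-Glo is then added for 5 min at room temperature before median relative luminescence is recorded.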

[13] = Quantitative High-Throughput drug screen in 47 multiple myeloma cell lines against the NCATS MIPE library collection: KMS12BM_JCRB cell viability assay (AID 1918971); note: nearly all actives have a fitted effect of over 35% in size
Procedure, shortened: (§3)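 qHTS of the MIPE 4.0 collection: 500 myeloma cells/well, 48 h drug exposure at 37C in 5% CO2, then CellTiter-Glo for 5 min at room temperature before luminescence reading.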

[14] = Quantitative High-Throughput drug screen in 47 multiple myeloma cell lines against the NCATS MIPE library collection: KMS12PE_JCRB cell viability assay (AID 1918972); note: nearly all actives have a fitted effect of over 30% in size
Procedure, shortened: as §2

[15] = Quantitative High-Throughput drug screen in 47 multiple myeloma cell lines against the NCATS MIPE library collection: KMS26_JCRB cell viability assay (AID 1918975); note: nearly all actives have a fitted effect of over 45% in size
Procedure, shortened: as §3

[16] = Quantitative High-Throughput drug screen in 47 multiple myeloma cell lines against the NCATS MIPE library collection: MMM1_PLB cell viability assay (AID 1918976); note: nearly all actives have a fitted effect of over 35% in size
Procedure, shortened: (§4)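 Readout: median RLU from CellTiter-Glo after 5 min at room temperature. Preceding step was 48 h drug treatment of 500 cells/well at 37 °C, 5% CO2, with DMSO-only and media-only control wells.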

[17] = Quantitative High-Throughput drug screen in 47 multiple myeloma cell lines against the NCATS MIPE library collection: MOLP8_DSMZ cell viability assay (AID 1918977); note: nearly all actives have a fitted effect of over 45% in size
Procedure, shortened: as §4

[18] = Quantitative High-Throughput drug screen in 47 multiple myeloma cell lines against the NCATS MIPE library collection: NCIH929_DSMZ cell viability assay (AID 1918978); note: nearly all actives have a fitted effect of over 35% in size
Procedure, shortened: as §4

[19] = Quantitative High-Throughput drug screen in 47 multiple myeloma cell lines against the NCATS MIPE library collection: KMS20_JCRB cell viability assay (AID 1918973); note: nearly all actives have a fitted effect of over 45% in size
Procedure, shortened: as §1

[20] = Quantitative High-Throughput drug screen in 47 multiple myeloma cell lines against the NCATS MIPE library collection: KMS21BM_JCRB cell viability assay (AID 1918974); details: ATP luminescence, 48 h; viability: at 45.8 µM (top of the series)
Procedure, shortened: as §1

Measured: Potency
Potency is the fitted concentration of half-maximal effect.

Cn1cnc(=N)c2[nH]cnc21
active: [1] 105 nM | [2] 296 nM | [3] 132 nM | [4] 23.5 nM | [5] 372 nM | [6] 1050 nM | [7] 93.5 nM | [8] 46.9 nM | [9] 166 nM | [10] 235 nM | [11] 74.3 nM | [12] 59 nM | [13] 105 nM | [14] 93.5 nM | [15] 132 nM | [16] 148 nM | [17] 41.8 nM | [18] 132 nM

C=CCNc1c(O)cc2c(O)c1C[C@@H](C)C[C@H](OC)[C@@H](O)[C@@H](C)C=C(C)[C@H](OC(N)=O)[C@@H](OC)C=CC=C(C)C(=O)N2
active: [1] 74.3 nM | [2] 1180 nM | [3] 372 nM | [4] 74.3 nM | [5] 264 nM | [6] 590 nM | [7] 209 nM | [8] 187 nM | [9] 296 nM | [10] 1050 nM | [11] 469 nM | [12] 148 nM | [13] 332 nM | [14] 105 nM | [15] 1320 nM | [16] 8330 nM | [17] 332 nM | [18] 418 nM

O=C(C=Cc1ccc(CN(CCO)CCc2c[nH]c3ccccc23)cc1)NO
active: [1] 93.5 nM | [2] 148 nM | [3] 105 nM | [4] 105 nM | [5] 209 nM | [6] 332 nM | [7] 132 nM | [8] 29.6 nM | [9] 93.5 nM | [10] 187 nM | [11] 59 nM | [12] 105 nM | [13] 83.3 nM | [14] 83.3 nM | [15] 105 nM | [16] 66.2 nM | [18] 105 nM

CCN(CC)CCNC(=O)c1c(C)[nH]c(C=C2C(=O)Nc3ccc(F)cc32)c1C
active: [1] 2150 nM | [2] 4810 nM | [3] 3820 nM | [4] 136 nM | [5] 1080 nM | [6] 2150 nM | [7] 481 nM | [8] 1210 nM | [9] 6050 nM | [10] 6790 nM | [11] 1360 nM | [12] 1360 nM | [14] 1360 nM | [19] 855 nM | [20] 762 nM | [15] 17100 nM | [16] 6790 nM | [18] 960 nM

CC(=O)ON=C1C(c2c(O)[nH]c3cc(Br)ccc23)=Nc2ccccc21
active: [1] 5260 nM | [2] 4690 nM | [3] 5900 nM | [4] 5260 nM | [5] 13200 nM | [7] 3720 nM | [8] 935 nM | [9] 20900 nM | [11] 2640 nM | [13] 14800 nM | [14] 1480 nM | [16] 20900 nM | [17] 13200 nM | [18] 2090 nM

Nc1ncn([C@@H]2O[C@H](CO)[C@@H](O)[C@@H]2O)c(=O)n1
active: [1] 2350 nM | [2] 4690 nM | [3] 1180 nM | [4] 9350 nM | [5] 14800 nM | [6] 4690 nM | [7] 1480 nM | [8] 1180 nM | [9] 11800 nM | [10] 18700 nM | [11] 3320 nM | [12] 9350 nM | [13] 8330 nM | [14] 1320 nM | [20] 1870 nM | [15] 13200 nM | [18] 3720 nM

CC(C)(N)c1ccc(-c2nc3ccccc3nc2-c2ccccc2)cc1
active: [1] 14800 nM | [2] 10500 nM | [3] 18700 nM | [4] 372 nM | [5] 8330 nM | [6] 18700 nM | [8] 9350 nM | [9] 20900 nM | [10] 14800 nM | [11] 16600 nM | [12] 18700 nM | [13] 26400 nM | [14] 7430 nM | [19] 4180 nM | [20] 5260 nM | [15] 26400 nM | [16] 18700 nM | [18] 4690 nM

CCNC(=O)Nc1ccc(-c2nc3c(c(N4CCOC[C@H]4C)n2)CCN(C2COC2)C3)cc1
active: [1] 1050 nM | [2] 16600 nM | [3] 332 nM | [4] 83.3 nM | [5] 469 nM | [7] 132 nM | [8] 2090 nM | [9] 833 nM | [10] 590 nM | [11] 935 nM | [13] 1180 nM | [14] 5260 nM | [20] 2350 nM | [15] 1660 nM | [16] 418 nM | [17] 833 nM | [18] 526 nM
